Experimental findings from ChEMBL document CHEMBL4888484, “Replenishing the malaria drug discovery pipeline: Screening and hit evaluation of the MMV Hit Generation Library 1 (HGL1) against asexual blood stage Plasmodium falciparum ,using a nano luciferase reporter read-out” (2022) are described below.

Out of some 4,800 compounds screened, about 420 (8.8%) showed an effect of 50% or more. Shown is part of a subset that was picked to be rich in strong results.

The test system of this test is Plasmodium falciparum. The test is described as follows: Confirmatory screen in NF54 nanoGlo assay, in single point, at 2uM, 72h. Type of test: functional, Erythrocyte. To be noted: timepoint 72 hour.
With `CC1(C)CN(C(=O)CN2CCOCC2=O)C2CCCC21` (stereo unspecified), the “% Inhibition” value amounted to -16%.

As to `Clc1ccccc1COc1ccc(CNC2CCCCC2)cc1`, the “% Inhibition” value was -2%.

As to `O=C1NCCCOc2cccc(c2)[C@H]2c3ccc(cc3CCN2C(=O)CCN2CCOCC2)Oc2ccc(O)c1c2`, the “% Inhibition” value is 59%.

Regarding `O=c1cc2c(nn1Cc1cccc(Cl)c1)-c1ccccc1CC2`, the “% Inhibition” value came out at -6%.

In the case of `COc1cccc(S(=O)(=O)N2CCCN(Cc3ccncc3)[C@H](c3ccccc3)CC(=O)NCC2)c1`, the “% Inhibition” value amounted to 92%.

On to `CCCn1c(C)cnc1C1CN(S(=O)(=O)c2ccc(C)c(F)c2)C1`, for which the “% Inhibition” value is reported as -6%.

With `COc1ccccc1C(=O)Nc1ccc(N2CCCN(C)CC2)cc1C(=O)O`, the “% Inhibition” value is reported as -12%.

For `CC1CCN(c2nccnc2Oc2ccc(C(=O)NCc3ccccc3Cl)cc2)CC1`, the “% Inhibition” value came to 59%.

For the compound `COCc1cc2nn(CC(=O)Nc3ccc(F)cc3C)c(=O)n2c(-c2ccccc2)n1`, the “% Inhibition” value was determined as -15%.

As for `COc1cccc(-c2cc(O)cc(CC[C@H]3CCCCN3)c2)n1`, the “% Inhibition” value is 73%.

With `CN(CC(=O)Nc1ncccn1)S(=O)(=O)c1ccc2c(c1)OCCCO2`, the “% Inhibition” value was determined as -7%.

On to `Cc1ccc(C(=O)Nc2cc3c4c(c2)C2CCCC2CN4CC2CCCC32)cc1` (stereo unspecified), for which the “% Inhibition” value was 60%.

Take `Cc1onc(N)c1S(=O)(=O)Nc1ccncc1`: the “% Inhibition” value is on record as -7%.

With `Cc1nc(-c2ccc(N3CCC(NCCCn4ccnc4)CC3)cc2)cs1`, the “% Inhibition” value worked out at 12%.

Turning to `Cc1cc(C(=O)Nc2ccc3ccccc3c2)co1`, the “% Inhibition” value was -5%.

As to `Cc1ccc(S(=O)(=O)Nc2ccc(Br)cc2C(=O)Nc2ccc(Oc3ccc(Br)c4ccccc34)c(Cl)c2)cc1`, the “% Inhibition” value is reported as 6%.

`Cc1ccc(NC(=O)c2c(C)nc3sc(C(=O)NCc4ccccc4)c(N)c3c2-c2ccccc2Cl)c(C)c1`: the “% Inhibition” value came to 77%.

For the compound `CCNC(=O)N1CCCC[C@@]1(C)c1noc(-c2ccc(F)cc2)n1`, the “% Inhibition” value is on record as 5%.

For the compound `Cc1ccc(S(=O)(=O)N2CCN(C(=O)N3CCOCC3)[C@@H]2C)cc1`, the “% Inhibition” value is recorded as -8%.

`CCN(CCc1ccncc1)S(=O)(=O)c1ccc(N2C(=O)CCS2(=O)=O)cc1C`: the “% Inhibition” value turned out to be 6%.

Take `CCC(=O)N(CCN(C)C)Cc1c(-c2ccccc2)noc1N1CCCCC1`: the “% Inhibition” value is given as 10%.

For `CNC(=O)Cc1c(Cl)cccc1Cl`, the “% Inhibition” value is on record as 1%.

Regarding `N#Cc1c(NC(=O)CN2CCC[C@@H]2CO)sc2c1CCCCC2`, the “% Inhibition” value turned out to be 1%.

With `Cc1noc(C)c1CN1CCCN(C(=O)c2n[nH]c3ccccc23)CC1`, the “% Inhibition” value amounted to 0%.

For the compound `C[C@H](N)c1ccc(Nc2ncc3cc(-c4ccncc4)ccc3n2)cc1`, the “% Inhibition” value amounted to 93%.

Turning to `Cc1c([C@@H](NCc2ncccc2O)C(C)C)oc2ccccc12`, the “% Inhibition” value is 99%.

Take `Cn1nnc(Cn2nnc(-c3ccccc3)n2)n1`: the “% Inhibition” value was -11%.

In the case of `CC(C)NC(=O)c1ccc(CN2C(=O)COc3ccc(C(=O)COc4ccc(F)c(F)c4)cc32)o1`, the “% Inhibition” value was 4%.

As to `Oc1ccc(C2=C(c3ccccc3)N=NCN2O)c(O)c1`, the “% Inhibition” value is on record as -14%.

With `CC(C)(C)NC(=O)N[C@H]1COc2c1ccc(Cl)c2Cl`, the “% Inhibition” value was determined as -3%.

As to `CC1(C)C[C@@H](NC(=O)c2cc3[nH]cnc3cc2F)CCO1`, the “% Inhibition” value is on record as 7%.

On to `O=C(Nc1ccc(-n2cncn2)cn1)c1cscn1`, for which the “% Inhibition” value worked out at -18%.

For `O=C(Cc1ccc(N(Cc2cccc(F)c2)C(=O)C2CCCC2)cc1)NCCN1CCCCC1`, the “% Inhibition” value is 54%.

In the case of `COC(=O)COc1nonc1-c1ccccc1`, the “% Inhibition” value is 7%.

Regarding `N/C(CC(=O)Nc1cccc(Cl)c1)=N/O`, the “% Inhibition” value is on record as -4%.

With `Cc1ccc(CN2C(=O)[C@@H]3CCCN3c3ccc(C(F)(F)F)cc32)cc1`, the “% Inhibition” value came out at -17%.

Turning to `CCS(=O)(=O)Nc1ccc(S(=O)(=O)NC[C@@H](c2ccccc2OC)N2CCCCC2)c(C)c1`, the “% Inhibition” value is on record as -1%.

`O=C1CCCc2nc3[nH]n(-c4ccccc4)c(=O)c3cc21`: the “% Inhibition” value is given as 8%.

As for `c1ccc(C[C@]2(c3ccccc3)CCNC2)cc1`, the “% Inhibition” value is 1%.

On to `Cn1ncnc1CCNC(=O)NC(C1CCCC1)C1CCCC1`, for which the “% Inhibition” value was 1%.

`Cn1ccnc1C1CC(NC(=O)c2cc3c(s2)CCC3)CCO1` (stereo unspecified): the “% Inhibition” value is recorded as 0%.

In the case of `COc1cccc(CNC(=O)c2sc(Nc3ccc(C)cc3C)nc2C)c1`, the “% Inhibition” value turned out to be -13%.

On to `COCCN(c1ccncc1)S(C)(=O)=O`, for which the “% Inhibition” value is recorded as 6%.

With `COc1cccc(-c2ccc(=O)n(CCC(=O)N3CCN(Cc4ccc5c(c4)OCO5)CC3)n2)c1`, the “% Inhibition” value is on record as 1%.

As to `O[C@@]1(CN2CCC(COc3ccc4c(c3)CCC4)CC2)CCCNC1`, the “% Inhibition” value is recorded as 52%.

In the case of `CCCC[C@H](CC)C(=O)Nc1cc(C)ccn1`, the “% Inhibition” value was determined as 0%.

For the compound `O=C(COc1ccc(Cl)cc1)n1c2ccccc2c2ccccc21`, the “% Inhibition” value turned out to be -3%.

As for `O=C(c1cc(-c2ccncc2)on1)N1CCOC2(CCCCCC2)C1`, the “% Inhibition” value turned out to be -6%.

Regarding `CCn1nc(C(=O)N(C2CCCCC2)C2CC2)c2ccccc2c1=O`, the “% Inhibition” value stood at -10%.

As to `Cc1ccc(O)c(CNCC2(c3ccccc3Cl)CCOCC2)n1`, the “% Inhibition” value worked out at 99%.

Regarding `COCCCn1c(COc2ccc(OC)cc2)n[nH]c1=O`, the “% Inhibition” value was 1%.

For `COCCNC(=O)c1ccc(-n2nc(-c3nnc(C)o3)c(C)c2-c2ccc(OC)cc2)cc1`, the “% Inhibition” value is 46%.

As to `O=C(C1CCCC2CCCCC21)N1CCN(c2ncccn2)CC1` (stereo unspecified), the “% Inhibition” value is -8%.

For the compound `N#Cc1ccc(C(=O)N[C@H]2CCCc3c2cnn3-c2ccccn2)cc1`, the “% Inhibition” value is 2%.

Turning to `Cn1ccnc(N[C@@H](COc2ccccc2F)c2ccccc2)c1=O`, the “% Inhibition” value is -7%.

On to `Cc1ccc([C@H]2C=NN(c3ccc(Br)cc3)C2=O)cc1`, for which the “% Inhibition” value is recorded as 20%.

As to `O=C(NCc1ccccc1)c1cnn2c3c(cnc12)CCCCCC3`, the “% Inhibition” value is listed as 2%.

Regarding `O=C(NCc1cccnc1Oc1ccccc1)c1cccnc1`, the “% Inhibition” value turned out to be 5%.

For the compound `CCn1cc(-c2nc(-c3ccccc3C)no2)c(=O)c2cc(F)c(N3CCCCC3)cc21`, the “% Inhibition” value is reported as 47%.

Consider `CC1Cc2cc(-c3ccc(CNC(=O)C(C)(O)C4CC4)cc3)ccc2O1` (stereo unspecified), for which the “% Inhibition” value was 4%.

In the case of `Cc1ccc(Cn2c(=O)c(C(=O)NCc3ccc4c(c3)OCO4)nn(-c3ccc(C(C)C)cc3)c2=O)cc1`, the “% Inhibition” value amounted to 64%.

Regarding `C[C@@]12CCCCN1CCCc1c2[nH]c2ccccc12`, the “% Inhibition” value was -15%.

For the compound `CC(C)(CC(=O)Nc1ccc2oc(C3CC3)nc2c1)C(=O)O`, the “% Inhibition” value was -2%.

Take `CNC(=O)COc1c(Cl)ccc(Cl)c1Br`: the “% Inhibition” value was 0%.

As to `COc1ccc(-c2nccn3cc(C(=O)NCCN(C)C4CCCCC4)nc23)cc1`, the “% Inhibition” value is 6%.

Consider `Cc1coc(-c2cc(NC(=O)N(CCO)CC(F)F)ccc2C)n1`, for which the “% Inhibition” value is -5%.

Usually % Inhibition stands for the drop in the measured response relative to a control, in per cent.
